Compound activity deposited in PubChem BioAssay by SRMLSC.
Rows were chosen to be rich in hits. Some 6.3% of all compounds tested hit in one or more screens of this group.
Abs 340nm: compounds absorbing at 340 nm. compound absorbance at 340 nm, fold over control. fold change at 10 µM. 65,000 tested, under 10 active. AID 708;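 active = at 10 µM dose, initial 340 nm absorbance at least 2 fold that of control wells; inactive = change under 2 fold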;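 also: initial absorbance extrapolated from kinetic A340 decline of NADH oxidation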
Spn DPM-DC inh: blocks S. pneumoniae diphosphomevalonate decarboxylase | purified DPM-DC, PK/LDH coupled NADH fluorescence | calls only at 10 µM | 65,000 compounds, 0.49% hits;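 active = the 320 compounds with the highest percent inhibition in the single-dose primary screen, excluding strongly autofluorescent ones, cut at about 32% in these data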;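 also: kinetic rate of NADH fluorescence loss reporting ADP formed by the decarboxylase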
Autofluor 339: intrinsic fluorescence of library compounds, ex339/em460 – biochemical, MLSMR library, data from DPM-DC assay, artefact control, profiling panel; compound autofluorescence, ex339/em460 nm, NADH buffer; hits give high values; 1 = no-compound wells, NADH background; fluorescence fold increase at 10 µM; 65,000 compounds, 5.5% hits; AID 709;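 active = at 10 µM, mean starting fluorescence two-fold or more over control wells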;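 also: signal is the first read of a kinetic run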
NADH coupling: inhibitors of enzymes used to reach an NAD/NADH endpoint. coupled PK/LDH NADH assays, four targets. IC50, µM (series often up to 10 µM), for the others: at the top dose inhibition. 65,000 compounds, 0.02% hits. AID 774;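 active = single-dose screening hits from any of four coupled enzyme assays that gave an IC50 when retested across doses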;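 also: the DPM-DC format reads NADH fluorescence rather than 340 nm absorbance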
MK inhibit: inhibitors of Streptococcus pneumoniae mevalonate kinase; AID 555; inhibition, % at 10 µM; purified MK, PK/LDH-coupled NADH absorbance 340 nm; 65,000 compounds, 0.48% hits;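 active = ranked among the strongest by inhibition in the single 10 µM screen, a fixed top-ranked set picked for dose follow-up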
PMK inhibit: inhibitors of Streptococcus pneumoniae phosphomevalonate kinase; purified PMK, PK/LDH-coupled NADH absorbance 340 nm; 65,000 compounds, 0.49% hits; inhibition, % at 10 µM;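 active = top-ranked compounds by inhibition in the single 10 µM screen, taking a fixed number of the strongest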;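 also: 0% = full reaction with DMSO carrier and 100% = background rate without enzyme reaction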
Active calls of the source: *.

CCOC(=O)C1CCN(Cc2ccc(OC)cc2OC)CC1 was read as Abs 340nm 1.1, Spn DPM-DC inh inactive, Autofluor 339 1.1, NADH coupling 18%, MK inhibit 51* and PMK inhibit 0.
`CCOC(=O)Nc1nnc(-c2ccc(OC)c(OC)c2)s1` gave Abs 340nm 1.1, Autofluor 339 3.7*, NADH coupling 11%, MK inhibit 9 and PMK inhibit 12.
CCn1c(SCC(=O)Nc2nc3ccc(C)cc3s2)nc2c(c1=O)SC(C)C2 (configuration not stated) was read as Abs 340nm 1, Spn DPM-DC inh inactive, Autofluor 339 1.1, NADH coupling 6%, MK inhibit 0 and PMK inhibit 19.
Cc1nnc(NC(=O)c2ccco2)s1 was read as Abs 340nm 1, Spn DPM-DC inh inactive, Autofluor 339 1, NADH coupling 2%, MK inhibit 7 and PMK inhibit 4.
`O=c1c2ccccc2c(/C=N/n2cnnc2)c(O)n1-c1ccccc1F` gave Abs 340nm 1, Spn DPM-DC inh inactive, Autofluor 339 3*, NADH coupling 13%, MK inhibit 9 and PMK inhibit 14.
`COC(=O)Nc1nnc(-c2ccncc2)s1` gave Abs 340nm 1.1, Autofluor 339 3.7*, NADH coupling 7%, MK inhibit 10 and PMK inhibit 4.
Screening O=c1[nH]c2cc3c(cc2cc1C(c1nnnn1Cc1ccccc1)N1CCCc2ccccc21)OCO3 (configuration not stated) returned Abs 340nm 1, Spn DPM-DC inh inactive, Autofluor 339 1.4, NADH coupling 3%, MK inhibit 0 and PMK inhibit 13.
For O=C(CSc1nc2ccccc2[nH]1)Nc1ccccc1N1CCOCC1 the results were Abs 340nm 1.1, Spn DPM-DC inh inactive, Autofluor 339 1.1, NADH coupling 2%, MK inhibit 4 and PMK inhibit 1.
Screening CCc1nc(NC2CCCCC2)c(C#N)c2c1COC(C)(C)C2 returned Abs 340nm 1, Spn DPM-DC inh inactive, Autofluor 339 1.8, NADH coupling 4%, MK inhibit 4 and PMK inhibit 7.
Screening Cc1ccc(-c2nc(CN(C)C)cc(CN(C)C)c2O)cc1 returned Abs 340nm 1.1, Autofluor 339 3.8*, NADH coupling 8%, MK inhibit 10 and PMK inhibit 6.
For Cc1ccc(S(=O)(=O)N(C)Cc2ccc(-c3nnc4n3CCC4)cc2)cc1 the results were Abs 340nm 1, Spn DPM-DC inh inactive, Autofluor 339 1.2, NADH coupling 8%, MK inhibit 8 and PMK inhibit 16.
`Cc1ccc(-n2nc(C)c3c(-c4cccs4)c(C#N)c(N)nc32)cc1` gave Abs 340nm 1.1, Spn DPM-DC inh inactive, Autofluor 339 2.4*, NADH coupling 7%, MK inhibit 11 and PMK inhibit 0.
For Cn1cnnc1SCC(=O)c1cc2ccccc2oc1=O the results were Abs 340nm 1, Spn DPM-DC inh inactive, Autofluor 339 1, NADH coupling 8%, MK inhibit 7 and PMK inhibit 6.
`CCOC(=O)C1=C(C)NC2=C(C(=O)CC(C)(C)C2)C1c1ccc(N(C)C)cc1` (configuration not stated) gave Abs 340nm 1, Spn DPM-DC inh inactive, Autofluor 339 1.2, NADH coupling 4%, MK inhibit 0 and PMK inhibit 0.
Screening O=c1c2ccccc2sn1-c1ccc(S(=O)(=O)N2CCCC2)cc1 returned Abs 340nm 1.1, Spn DPM-DC inh active, Autofluor 339 1.2, NADH coupling 72%, MK inhibit 100* and PMK inhibit 15.
`CC(=O)COc1ccc2c3c(c(=O)oc2c1)CCCC3` gave Abs 340nm 1, Autofluor 339 3.9*, NADH coupling 4%, MK inhibit 2 and PMK inhibit 5.
`Nc1ccc(O)cc1C(=O)OCC(=O)C12CC3CC(CC(C3)C1)C2` gave Abs 340nm 1, Autofluor 339 2.1*, NADH coupling 5%, MK inhibit 0 and PMK inhibit 9.
`c1ccc2nc(-c3nc4ccccc4o3)ccc2c1` gave Abs 340nm 1.2, Autofluor 339 2.1*, NADH coupling 11%, MK inhibit 17 and PMK inhibit 5.
